The whole screen tested about 320,000 compounds, of which about 22,000 (6.9%) were called active. Not shown: some 27% with an inconclusive outcome. The call rests on the fitted dose curve; in most records, active means well fitted inhibition curve with a large enough effect; inconclusive means small, poorly fitted or top-dose-only effect, or another doubt; inactive means no such curve, though single readings can be large or run the other way. The list comes from a sample in which actives are over-represented; it also holds similar structures and randomly drawn compounds. Entries that show only a call come without a potency.
Potency means the concentration at half of the fitted maximal effect.

The experiment is described as follows: Primary qHTS for delayed death inhibitors of the malarial parasite plastid, 96 hour incubation. The conditions noted are these: P. falciparum luciferase reporter growth; series mostly up to 28.7 µM. The gist of the method:
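Infected RBCs, 2% Hct / 0.05% parasitemia final; luciferase-reporter P. falciparum; cpd 96 h, 37 C, 5% CO2; luciferase detection reagent; luminescence.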
In general terms: Quantitative high-throughput screening tests each substance at several concentrations.
Regarding `O=C(/C=C/c1ccc2c(c1)OCO2)NCc1ccc(F)cc1`, the Potency entry is “inactive”. As for `COC(=O)[C@H](CC(C)C)NC(=O)N1CCCCC1C` (stereo partly drawn), the Potency result is “inactive”.

In the case of `O=C(COc1cccc(-n2cnnn2)c1)NCCC1=CCCCC1`, the Potency was 10.4 µM (active). Consider `CN(C)c1nccc(NCc2ccccc2)c1C#N`, for which the Potency result was “inactive”. Turning to `CN1CCN(c2ccc(NC(=O)c3ccccc3)cc2)CC1`, the Potency result was “inactive”. Turning to `CC(Oc1ccccc1)C(=O)Nc1c2c(nn1-c1ccccc1)CS(=O)C2` (stereo not drawn), the Potency entry was “inactive”.

Turning to `CCNC(=O)CSc1nc(-c2ccccc2)cs1`, the Potency entry was “inactive”. To `Cc1cccc(NC(=S)NCCc2ccc(Cl)cc2)c1C` belongs “inactive”; to `O=C(CSc1nnc(-c2ccccn2)n1-c1ccccc1)Nc1ccc2c(c1)OCO2`, “inactive”; to `CCCCCCOc1ccc(OC(=O)c2cccnc2)cc1`, “inactive”. Then `COc1ccc(N2C(=O)CN=C2Nc2cccc(C)c2C)cc1OC`, with “inactive”; and `CC(C)N(C(=O)c1ccc(-c2ccccc2F)cc1)C(C)C`, with 4.65 µM (active); and `Cc1ccc(NS(=O)(=O)c2cn(C)c(=O)n(C)c2=O)c(C)c1`, with “inactive”. For the compound `CNC(=O)c1ccsc1NC(=O)c1ccc(S(=O)(=O)N2CCc3ccccc32)cc1`, the Potency was 11.7 µM (active). To `O=S(=O)(NC1CC2CCC1C2)c1ccc(Cl)cc1` (stereo not drawn) belongs “inactive”; to `Cc1csc(/N=C/N(C)C)c1C#N`, “inactive”; to `Cc1cc(C(=O)Nc2nnc(C3CC3)s2)c(C)s1`, “inactive”. Regarding `Cc1occc(=O)c1OCc1c(Cl)cccc1Cl`, the Potency entry was “inactive”.

As for `COc1cccc(N2CC(NS(=O)(=O)c3ccc(Cl)cc3)CC2=O)c1` (stereo not drawn), the Potency result was “inactive”. With `Cc1cccc([C@@H]2[C@@H]3C(=O)N(Cc4ccccc4)C(=O)[C@@H]3[C@]3(Cc4ccc(Cl)cc4)C(=O)N(c4cccc(Cl)c4)C(=O)N23)c1`, the Potency entry is “inactive”. As for `Cc1ccccc1C(=O)Nc1ccccc1NC(=O)c1ccccc1C`, the Potency result was “inactive”.

Take `COc1cc(C#Cc2ccc3cc(CCCO)oc(=O)c3c2)cc(OC)c1`: the Potency result is “inactive”. As to `CN(Cc1ccccc1)S(=O)(=O)c1nnc(NC(=O)c2ccccc2F)s1`, the Potency result is “inactive”. Consider `O=S(=O)(Nc1ccc(-n2cnnn2)cc1)c1ccc(Cl)cc1`, for which the Potency result is “inactive”. In the case of `CC1(C)COC(c2cccn2Cc2ccccc2Cl)=N1`, the Potency is 9.28 µM (active).

Regarding `COCCNC(=O)COc1ccccc1C`, the Potency result was “inactive”. For the compound `COc1ccc(C(=O)N2CCC(C(=O)Nc3ccc(C)cc3)CC2)cc1`, the Potency entry is “inactive”. `Cc1ccc(-n2c(SCC(=O)NCc3ccc4c(c3)OCO4)nnc2-c2cccnc2)c(C)c1`: the Potency is 9.28 µM (active).

With `CCN1C(=O)/C(=C2/Sc3ccccc3N2CCCS(=O)(=O)O)SC1=S`, the Potency entry is “inactive”. Then `CC(=O)Nc1nc2ccccc2n1Cc1ccc(C)cc1`, with “inactive”; and `NS(=O)(=O)c1ccc(CCNS(=O)(=O)c2cccc3cccnc23)cc1`, with 1.17 µM (active).

For `CN(C(=O)CSc1nnc(-c2ccc3c(c2)OCO3)o1)C1CCS(=O)(=O)C1` (stereo not drawn), the Potency entry is “inactive”. As to `Cc1ccc(NC(=O)C2CCCN(S(=O)(=O)c3c(C)noc3C)C2)c(C)c1` (stereo not drawn), the Potency entry is “inactive”. As to `CN(C)/N=C/c1cn(-c2ccccc2)nc1-c1cccnc1`, the Potency entry is “inactive”. Turning to `Cc1cccc(NC(=O)CCn2c(=O)oc3ccccc32)c1`, the Potency entry is “inactive”. Turning to `O=C(NCc1cccnc1)c1ccccc1NC(=O)c1c(F)cccc1F`, the Potency entry is “inactive”. Turning to `COc1cc(C(=O)NC(=S)NCc2ccco2)cc(OC)c1OC`, the Potency result was “inactive”.

Take `O=S(=O)(NC1CC1)c1ccc(Cl)cc1`: the Potency result was “inactive”. To `COc1cccc(-c2nc(CS(=O)(=O)CC(=O)NCCc3ccc(OC)c(OC)c3)c(C)o2)c1` belongs “inactive”; to `O=C1c2oc3ccc(Br)cc3c(=O)c2C(c2cccc(F)c2)N1CCO` (stereo not drawn), “inactive”; to `CC1CCN(C(=O)c2ccccc2NC(=O)Cc2ccccc2)CC1`, “inactive”. To `N#C/C(=C\c1ccc(-c2cccc([N+](=O)[O-])c2)o1)C(=O)NCCN1CCOCC1` belongs 10.4 µM (active). To `CCOc1ccc2[nH]c(=O)c(CN(CCCO)S(=O)(=O)c3ccc(F)cc3)cc2c1` belongs “inactive”; to `CCN(CC)C(=O)c1ccc(O)c(OC)c1`, “inactive”. `COCCNc1nc(N)c([N+](=O)[O-])c(NCCO)n1`: the Potency result is “inactive”.

Consider `COc1ccccc1Cn1c(CO)nc2ccccc21`, for which the Potency result is “inactive”. To `CNS(=O)(=O)c1cnccc1N1CCN(c2cccc(C)c2)CC1` belongs 10.4 µM (active). As to `COc1cc(SC)ccc1C(=O)NCCOc1ccccc1Cl`, the Potency is 0.738 µM (active).

Regarding `O=C(Cc1ccc(S(=O)(=O)N2CCOCC2)s1)N1CCN(c2ccc(C(F)(F)F)cc2[N+](=O)[O-])CC1`, the Potency is 11.7 µM (active).

For `O=C(NNC(=O)c1cc(-c2ccccc2Cl)nc2ccccc12)c1csc(N2CCOCC2)n1`, the Potency entry is “inactive”.

As to `COc1ccccc1C(=O)NCCn1cc(SCC(=O)NCc2ccco2)c2ccccc21`, the Potency entry is “inactive”. For the compound `Cc1nc2nc(COc3ccccc3)[nH]n2c(=O)c1Cc1ccccc1`, the Potency entry was “inactive”. Regarding `COC(=O)C1C(=O)c2c([nH]c(C(=O)OCCSC)c2C)CC1C` (stereo not drawn), the Potency is 3.7 µM (active). With `COc1ccccc1C(=O)NCCC(=O)NC1=NCCS1`, the Potency entry was “inactive”. Then `CC(=O)Nc1ccc(Oc2ccc3c(c2)C(=O)NC3=O)cc1`, with “inactive”; and `Cc1ccc(NC(=O)CSc2nc(CSc3ccc(C)cc3)cc(=O)[nH]2)cc1`, with “inactive”.

Take `COc1cc(NC(=S)N2CCCC(C)C2)c(OC)cc1Cl` (stereo not drawn): the Potency result is “inactive”. For the compound `COc1ccc(C)cc1NC(=O)C(Sc1ccccc1)c1ccccc1` (stereo not drawn), the Potency result is “inactive”. On to `O=C(CCc1ccc(S(=O)(=O)N2CCOCC2)cc1)Nc1ccc2ccccc2c1`, for which the Potency is 5.22 µM (active). As for `C=CCN1C(=O)c2ccc(C(=O)N3CCC(C(=O)OCC)CC3)cc2C1=O`, the Potency entry is “inactive”. In the case of `CCOCCCNC(=O)C(NC(=O)CNC(=O)c1ccccc1)c1ccc(C)cc1` (stereo not drawn), the Potency is 9.28 µM (active). As to `Cc1ccc2[nH]cc(CCNC(=O)C3CCCCC3)c2c1`, the Potency entry is “inactive”. Turning to `CCN(CC)CCN(C(=O)c1cccc([N+](=O)[O-])c1)c1nc2ccc(OC)cc2s1`, the Potency result is “inactive”. As for `Cc1ccc(F)cc1NC(=O)c1ccc2c(c1)OCO2`, the Potency entry was “inactive”. For `O=C(NC1CC1)c1ccc2c(c1)NC(=O)c1ccccc1S2`, the Potency was 8.28 µM (active). As to `O=C(COc1ccc(S(=O)(=O)N2CCCCC2)cc1)NCc1ccccn1`, the Potency result is “inactive”.

In the case of `O=C1CC[C@H](O)CCN1[C@H](CSc1ccc(Br)cc1)Cc1ccccc1`, the Potency result was “inactive”. On to `O=C(c1ccc(F)cc1)n1c(=S)nc2ccccn21`, for which the Potency result was “inactive”. On to `COc1cccc(CN2CCN(Cc3ccc4cccc(F)c4n3)CC2CCO)c1` (stereo not drawn), for which the Potency result is “inactive”. Take `O=C(NCCCN1CCOCC1)c1ccc(N2CCCC2)c([N+](=O)[O-])c1`: the Potency entry is “inactive”. `O=C(COC(=O)CNC(=O)C1CCCCC1)NCc1ccccc1`: the Potency entry is “inactive”.

As to `CN(Cc1c(F)cccc1Cl)C(=O)CNC(=O)c1ccc2c(c1)OCO2`, the Potency result is “inactive”. In the case of `Cc1ccc(C(=O)N/C(=C\c2ccc(F)cc2)C(=O)NCCN2CCOCC2)cc1`, the Potency was 6.57 µM (active). Then `COc1ccc(Cc2nnc(SCC(=O)Nc3ccc(C)c(C)c3)o2)cc1OC`, with “inactive”. Take `O=C(O)c1ccc(N/N=C/c2cn(-c3ccccc3)nc2-c2cccs2)cc1`: the Potency was 0.465 µM (active). As to `COc1ccc(CNC(=O)[C@H](Cc2c[nH]c3ccccc23)NC(C)=O)cc1OC`, the Potency result is “inactive”. For `COC(=O)c1cccc(NS(C)(=O)=O)c1`, the Potency entry was “inactive”. As for `CCOC(=O)COn1c(=O)c(-c2ccc(OCC)cc2)[n+]([O-])c2ccccc21`, the Potency result was “inactive”. Regarding `CN(C)c1ccc(C2N(C)C(=O)c3ccccc3N2C)cc1` (stereo not drawn), the Potency entry was “inactive”.

For the compound `O=c1cc(-c2ccccc2)nc(N2CCCCC2)[nH]1`, the Potency result was “inactive”. For `Cc1nn2c(NCCN(C)C)c3c(nc2c1-c1ccccc1)CCC3`, the Potency was 11.7 µM (active). For `COc1cc(OC)nc(N/N=C(\c2ccccc2)c2ccncc2)n1`, the Potency is 5.22 µM (active). Then `COc1ccc(-n2nnnc2CNC(=O)c2ccc3ccccc3c2)cc1`, with “inactive”; and `CC1CN(S(=O)(=O)c2cccc(C(F)(F)F)c2)CN1C(=O)N1CCOCC1` (stereo not drawn), with “inactive”; and `CC(NC(=O)c1cc2cc(Cl)ccc2oc1=N)c1ccccc1` (stereo not drawn), with “inactive”. On to `CCc1ccnc(NC(=O)Nc2ccc(OCc3ccccc3)cc2)c1`, for which the Potency result is “inactive”.

As to `CCSc1nc2c(c(=O)[nH]1)C(c1cccnc1)C(C(=O)OC(C)C)=C(C)N2` (stereo not drawn), the Potency was 1.31 µM (active). As for `CC(=O)Nc1nc2c(s1)C(=O)NCC(C)(C)C2`, the Potency result is “inactive”. Regarding `COc1ccc(CCNC(=O)COC(=O)Cc2cccc(F)c2)cc1`, the Potency entry is “inactive”.

For the compound `O=C1CCC(C(=O)N2CCC(O)(c3ccccc3)CC2)CN1CCc1ccccc1` (stereo not drawn), the Potency entry was “inactive”. As to `COc1ccc(CSc2nnnn2-c2ccc(C(=O)O)cc2)cc1`, the Potency entry is “inactive”. With `C=CCOc1ccc(/C=C/C(=O)OCC(=O)NCC2CCCO2)cc1` (stereo not drawn), the Potency entry is “inactive”. As for `CN1/C(=C\C(=O)c2cccnc2Cl)C(C)(C)c2ccccc21`, the Potency result is “inactive”. On to `N#Cc1ccc(/C=C2\CCn3c2nc2cc(C(=O)O)ccc2c3=O)cc1`, for which the Potency result is “inactive”. For `C/C(=N\NC(=O)Cc1ccc(Br)cc1)c1cccnc1`, the Potency result was “inactive”. As for `COc1cccc(C(=O)Nc2nnc(S(=O)(=O)N3CCCCC3)s2)c1`, the Potency result is “inactive”. As for `O=C(N/N=C/c1ccccn1)c1cccc(NC(=O)c2ccc(Cl)cc2)c1`, the Potency entry was “inactive”. `CCOC(=O)C1=C(C)NC2=C(C(=O)CC(C)(C)C2)C1c1ccsc1` (stereo not drawn): the Potency is 7.38 µM (active). Turning to `CCC(C(=O)OCCN(CC)CC)c1ccccc1` (stereo not drawn), the Potency entry is “inactive”. Consider `O=C(CCSc1ccccc1)N1CCN(c2ccccc2F)CC1`, for which the Potency entry was “inactive”.

Regarding `OCC(CO)NC1C[C@](O)(CO)[C@@H](O)[C@H](O)[C@H]1O` (stereo partly drawn), the Potency entry was “inactive”. To `Cc1ccc2[nH]c(C)c(CCNC(=O)NC3CCCCC3)c2c1` belongs 1.47 µM (active). For `CCc1cccc(NC(=O)CCC(=O)O)c1`, the Potency entry is “inactive”.

For the origin of these results see PubChem BioAssay AID504834 (National Center for Advancing Translational Sciences (NCATS), 2011).
